# Measured values from the supplement of paper PMC5736601.
# ± gives the uncertainty stated by the source.
# Tested on: human primary fetal neurons
# Assay: surviving MAP-2+ neurons after FeSO4 challenge with drug pre-treatment, relative to untreated control (% of untreated control); higher = more neuroprotection against iron toxicity
# Settings: 10 µM; FeSO4 concentration 25-50 µM; 24 h
# Protocol: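 Human fetal primary neurons (96-well, AIM-V serum-free medium) were pre-treated for 1 h with each NINDS Custom Collection II drug at 10 µM, then challenged with FeSO4 (25 or 50 µM). After 24 h they were fixed, stained with anti-MAP-2 and counted by automated imaging (ImageXpress/MetaXpress). MAP-2+ neuron counts were normalised to untreated control wells (100%); values are the mean of 1-4 independent experiments, each in quadruplicate.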
row,SMILES,surviving MAP-2+ neurons
1,CN(C)CCOC(c1ccccc1)c1ccccc1.Cn1c(=O)c2[nH]c(Cl)nc2n(C)c1=O,36.5 ± 5.3
2,Cc1ccc(O)cc1.Cc1cccc(O)c1.Cc1ccccc1O,6.04 ± 1.1
